Results reported in the supplement of paper PMC4709259.
Structures can show the parent of a compound that is named as a salt. ± gives the standard deviation.

Each compound was assayed on Jurkat (assay: cell count relative to DMSO control (fraction of control); higher = more cells (less growth inhibition)). Conditions: 48 h.

| SMILES | cell count |
| --- | --- |
| CN1CCN(C(=O)O[C@H]2c3nccnc3C(=O)N2c2ccc(Cl)cn2)CC1 [Eszopiclone] (concentration: 25 µM) | 0.796 ± 0.072 |
| COc1cc2c(c(OC)c1OC)-c1ccc(OC)c(=O)cc1[C@@H](NC(C)=O)CC2 [Colchicine] (concentration: 25 nM) | 0.071 ± 0.007 |
| NCC(CC(=O)O)c1ccc(Cl)cc1 (configuration not stated) [Baclofen] (concentration: 25 µM) | 0.555 ± 0.08 |
| COc1cccc(C2(O)CCCCC2CN(C)C)c1 (configuration not stated) [Tramadol·HCl] (concentration: 25 µM) | 0.58 ± 0.18 |
| CCN(C)C(=O)Oc1cccc([C@H](C)N(C)C)c1 [Rivastigmine Tartrate] (concentration: 25 µM) | 0.843 ± 0.13 |
| N.N.[Cl][Pt][Cl] [Cisplatin (Cis-Diamineplatinum(Ii) Dichloride )] (concentration: 25 µM) | 0.895 ± 0.045 |
| CC[C@@H](C(N)=O)N1CCCC1=O [Levetiracetam] (concentration: 25 µM) | 0.603 ± 0.1 |
